# Laboratory results published in PubChem BioAssay (NCATS).
# Results filed as inconclusive are left out. A call without a number means that no potency is given here. Active and inactive are the calls of the source. Calls come from the whole dose curve; as a rule, active = well fitted inhibition curve with a large enough effect; inconclusive = small, poorly fitted or top-dose-only effect; inactive = no such curve, though single readings can be large or run the other way.
# Target: Tyrosine-protein kinase Yes (Homo sapiens) (UniProt P07947)
# Experiment: qHTS for small molecule inhibitors of Yes1 kinase: Primary Screen (AID 686947); note: nearly all actives have a fitted effect of over 60% in size
# Conditions: Yes1 kinase biochemical qHTS inhibition; series mostly up to 76.9 µM
# Summary of the method: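 ADP-Glo luminescence readout; final 4 nM Yes1, 0.1 mM ATP, 0.3 mg/mL poly(E4Y), Tris pH 7.5, MgCl2, DTT, Brij-35. 20 min compound preincubation, 60 min reaction at RT. Normalized to DMSO wells with and without enzyme.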
# Potency is the fitted concentration of half-maximal effect.
# Sequence of Tyrosine-protein kinase Yes (Homo sapiens) (P07947 whole entry, looked up): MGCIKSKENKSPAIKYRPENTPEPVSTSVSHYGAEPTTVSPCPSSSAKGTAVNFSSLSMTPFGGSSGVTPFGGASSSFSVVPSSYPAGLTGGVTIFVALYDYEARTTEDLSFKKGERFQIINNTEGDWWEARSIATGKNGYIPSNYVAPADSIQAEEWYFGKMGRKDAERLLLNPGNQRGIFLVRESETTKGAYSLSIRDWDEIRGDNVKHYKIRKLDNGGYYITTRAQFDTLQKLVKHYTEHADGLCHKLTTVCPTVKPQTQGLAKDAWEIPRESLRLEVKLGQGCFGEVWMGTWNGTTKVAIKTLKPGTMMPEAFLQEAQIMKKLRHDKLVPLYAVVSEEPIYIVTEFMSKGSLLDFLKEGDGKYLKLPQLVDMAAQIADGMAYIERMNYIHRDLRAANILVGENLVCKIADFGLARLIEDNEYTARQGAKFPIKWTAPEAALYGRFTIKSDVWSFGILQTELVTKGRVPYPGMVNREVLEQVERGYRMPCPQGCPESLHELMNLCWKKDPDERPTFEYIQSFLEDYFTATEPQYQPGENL
row,SMILES,Potency
1,CC(C)(C)COc1ccc(-n2cc(C(=O)O)cn2)cc1C#N,inactive
2,CO[C@H]1C[C@@H]2CC[C@@H](C)[C@@](O)(O2)C(=O)C(=O)N2CCCC[C@@H]2C(=O)O[C@H]([C@H](C)C[C@@H]2CC[C@H](OCCO)[C@H](OC)C2)CC(=O)[C@H](C)C=C(C)[C@@H](O)[C@@H](OC)C(=O)[C@H](C)C[C@H](C)C=CC=CC=C1C,inactive
3,COc1cccc2c1CCCC2CCCN1CCN(C2CCCCC2)CC1 (centres undefined),inactive
4,O=C(O)c1ccc(-c2cc3cccnc3c(-c3ccc4nonc4c3)n2)cc1,inactive
5,CC(C)C(=O)Nc1ncc(-c2cc(C(F)F)nn2-c2c(Cl)cccc2Cl)s1,27.4 µM (active)
6,O=C(Nc1ccccc1-c1cn2c(CN3CCNCC3)csc2n1)c1cnc2ccccc2n1,inactive
7,c1ccc2c(-c3cnn4cc(-c5ccc(N6CCNCC6)cc5)cnc34)ccnc2c1,0.137 µM (active)
8,O=C1C(Cl)=C(NCCN2CCOCC2)C(=O)c2ncccc21,6.88 µM (active)
9,COc1cc2nc(-c3ccc(N4CCN(C)CC4)cc3)nc(NCCN3CCOCC3)c2cc1OC,inactive
10,O=c1cc(CN2CCOCC2)occ1OCCCCCSc1ccnc2cc(C(F)(F)F)ccc12,inactive
11,CC(C)(C)c1cc(C(=O)O)c(NC(=O)Nc2ccc3[nH]ncc3c2)s1,inactive
12,Cc1nc(N)sc1-c1ccnc(Nc2ccc(N3CCOCC3)cc2)n1,0.308 µM (active)
13,COc1cc2ncnc(-n3nc(-c4ccccn4)nc3N)c2cc1OC,2.74 µM (active)
14,Cn1cc(C=C2C(=O)Nc3cccnc32)c2ccccc21,0.519 µM (active)
